The campaign covered roughly 320,000 compounds. About 1,300 (0.41%) were called active. Another 3% or so got no clear call; they are omitted. The rule behind the calls is not given here. Only a sample is shown. Results with a measured potency or affinity are listed apart.

This assay is described as follows: growth inhibition of non-replicating M. tuberculosis (AID 488890).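 Note: plate controls were DMSO cells for no effect and high antibiotic wells for full effect.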 As to conditions: Mycobacterium tuberculosis non-replicating, at 25 µM, stronger effect = higher value.
A word on the inhibition: it is the change of the read-out against control, counted positive when it falls. For `CC(C)c1ccc2[nH]c3c(c2c1)CCCC3=O`, the inhibition was found to be 6.88%.
In the case of `O=C(NN=C1CCCCCC1)c1ccncc1`, the inhibition came out at 70.4%.
Next, `O=C(N/N=C1\CCCc2c1[nH]c1ccc([N+](=O)[O-])cc21)c1ccncc1`: -12.5%; `Nc1ccc(C(=O)N/N=C2\CCCc3c2[nH]c2ccccc32)cc1`: 19.8%; `CC1=C(/C=C/C(C)=C/C=C/C(C)=C/C(=O)O)C(C)(C)CCC1`: 15.6%.
With `CC(/C=C/c1ccc2c(c1)OCO2)=N\NC(=O)c1cccc([N+](=O)[O-])c1` the figure was 68.6%; with `CC1=C(/C=C/C(=O)O)C(C)(C)CCC1`, 13.1%.
On to `C/C(=N\NC(=O)c1cccc([N+](=O)[O-])c1)c1ccncc1`, for which the inhibition worked out at 8.18%.
Next, `COc1cc(NC(=O)CN2CCN(c3ccccc3)CC2)c(C)cc1[N+](=O)[O-]`: -14%; `O=C1C(c2ccccc2)=C(N2CC2)c2ccccc21`: 15.4%.
As for `Nc1c(C(=O)c2ccccc2)sc2c1c(=O)[nH]c(=O)n2-c1ccccc1`, the inhibition came out at 6.25%.
With `CCOC(=O)c1nn(-c2cccc(Cl)c2)c2nc(Nc3ccccc3)cc(=O)n12` the figure was 63.6%; with `CCOC(=O)c1nn(-c2ccc(F)cc2)c2nc(Nc3ccccc3)cc(=O)n12`, 75.5%; with `Cc1cc(C(=O)N2CCCC(N3CCN(c4ccccc4C)CC3)C2)n(C)n1` (centres undefined), 8.85%.
Turning to `CCN1CCN(C2CC(=O)NC2=O)CC1` (centres undefined), the inhibition is -2.18%.
Next, `Cc1ccc(NC(=O)C2CCN(C(=O)N3CCOc4ccccc43)CC2)cc1`: 25.7%.
Turning to `Oc1ccc2ccccc2c1CN1CCCC1`, the inhibition was determined as 21.4%.
Next, `Oc1ccc(Br)cc1CN1CCCCCCC1`: 8.51%; `O=C(NC1CCCCC1)C1CCCN(S(=O)(=O)c2cccc3cccnc23)C1` (centres undefined): -8.57%; `CCOC(=O)c1cc(=O)c2c([N+](=O)[O-])ccc(OC)c2o1`: -14.2%.
Next, `CCOC(=O)c1cc(=O)cc(C(=O)OCC)o1`: -3.36%; `COc1cccc(C(=O)NCC(=O)NCc2cc(=O)n(C)c(=O)n2C)c1OC`: -9.9%.
Next, `O=C1CNC(=S)N1C1CCCCCC1`: 0.27%; `O=C(CCN1C(=O)S/C(=C/c2ccc(F)cc2)C1=O)Nc1ccc(O)c(C(=O)O)c1`: -1.86%; `O=C(CCN1C(=O)S/C(=C\c2ccc(F)cc2)C1=O)Nc1ccc(O)cc1C(=O)O`: 24.1%.
On to `CCCn1c(=O)c2ccccc2n2c(SCc3nnc(-c4ccccc4Br)o3)nnc12`, for which the inhibition was -5.68%.
Next, `COC(=O)c1ccn(-c2nc(-c3ccco3)cc(C(F)(F)F)n2)n1`: -17.4%; `O=C(COc1ccccc1Cl)c1ccc2c(c1)CCCC2`: 38.7%.
With `Cc1ccc(NC(=O)CCc2ccc(C)o2)c(C)c1` the figure was 68.3%; with `Cc1ccc(CCC(=O)Nc2ccc(N(C)C)cc2)o1`, 39.5%; with `Cc1ccc(CCC(=O)Nc2ccc(Cl)cc2)o1`, 79.5%.
With `Cc1ccc(C)c(NC(=O)CCc2ccc(C)o2)c1` the figure was 79.3%; with `Cc1cccc(NC(=O)CCc2ccc(C)o2)c1`, 25.7%.
Take `Cc1ccc(CCC(=O)Nc2ccc([N+](=O)[O-])cc2Cl)o1`: the inhibition was 75.5%.
With `Cc1cccn2c(=O)c3cc(S(=O)(=O)c4ccccc4)c(=N)n(Cc4cccnc4)c3nc12` the figure was -4.09%; with `Cc1ccc(C(=O)N2CCC(C(=O)Nc3cccc([N+](=O)[O-])c3)CC2)cc1`, 28.6%.
Regarding `Cc1ccccc1NC(=O)Cn1nc(C(=O)O)c2ccccc2c1=O`, the inhibition is -3.67%.
With `Cc1ccc(C)c(-n2c(-c3csc(C)c3)n[nH]c2=S)c1` the figure was 11.6%.
With `CCCC(=O)Nc1ccc(C2C(=O)c3ccccc3C2=O)cc1` the figure was -4.62%; with `O=C(Nc1ccc(N2CCN(C(=O)c3ccccc3)CC2)cc1)c1ccc2c(c1)OCO2`, 13.6%; with `CCOC(=O)N1CCC(NS(=O)(=O)c2cc3c(cc2C)NC(=O)CO3)CC1`, 8.95%.
Take `CCOC(=O)N1CCC(NC(=O)CN(C)S(=O)(=O)c2cc3c(cc2Cl)NC(=O)CO3)CC1`: the inhibition was 31.8%.
Next, `Oc1ccccc1N=Cc1ccc[nH]1`: 72.2%; `O=C1NCC(O)=C1C=NCCO`: -6.04%.
Next, `CCOc1ccc(NC(=O)CSc2nc(-c3cccs3)cc(C(F)(F)F)n2)c([N+](=O)[O-])c1`: 7.92%.
Next, `CCN(CC)C(=O)CSc1nc2c(c(-c3cccnc3)c1C#N)CCCC2`: 24%; `CN(c1ccccc1)S(=O)(=O)c1ccc(C(=O)OCC(=O)NCc2ccco2)cc1`: 18.2%.
Turning to `Cc1cc(C(=O)N/N=C/c2ccc([N+](=O)[O-])cc2)c(C)o1`, the inhibition is -13.2%.
With `Nc1nonc1C(=O)N/N=C/c1ccc(Br)o1`, the inhibition is -9.49%.
On to `Cc1ccc(/C=N/NC(=O)c2cc(C)oc2C)o1`, for which the inhibition came to 3.1%.
Next, `O=C(N/N=C/c1ccc([N+](=O)[O-])o1)c1ccccc1NS(=O)(=O)c1cccs1`: 48%; `O=C(N/N=C/c1ccc([N+](=O)[O-])cc1)c1ccc(NS(=O)(=O)c2cccs2)cc1`: 17.2%.
In the case of `Nc1nonc1C(=O)N/N=C/c1ccc(-c2cccc([N+](=O)[O-])c2)o1`, the inhibition is -4.42%.
Next, `O=C(N/N=C/c1ccc([N+](=O)[O-])cc1)c1cc2ccccc2o1`: 6.74%; `O=C(N/N=C/c1cccc([N+](=O)[O-])c1)c1cc2ccccc2o1`: 21.7%.
Next, `O=S(=O)(Nc1nc2ccccc2nc1Cl)c1ccc2ccccc2c1`: 47.8%.
With `Cc1ccc(NC(=O)COC(=O)C2CCN(c3ccc(C(F)(F)F)cn3)CC2)cc1C` the figure was 14.8%; with `N#Cc1nc(N2CCCCC2)nc(N2CCOCC2)n1`, 13.1%; with `C=CCn1c(CNC(=O)c2ccco2)nnc1SCC(=O)c1ccccc1`, 12.6%.
With `CCCn1c(=O)c(C(=O)NNS(=O)(=O)c2ccc(Cl)cc2)c(O)c2ccccc21`, the inhibition was determined as 30.4%.
Next, `COc1cc(/C=N\Nc2nncn2N)ccc1OC(C)=O`: 8.91%.
With `COc1ccc(S(=O)(=O)NC(CC(=O)NCCc2ccc(OC)c(OC)c2)c2ccco2)cc1` (centres undefined) the figure was -6.87%; with `COCCSc1ccccc1C(=O)N1CCC(Cc2ccccc2)CC1`, 12.1%; with `O=C(N/N=C/c1ccc([N+](=O)[O-])o1)c1ccc(O)cc1`, 76.5%.
In the case of `O=C(N/N=C/c1ccncc1)c1sc2ccccc2c1Cl`, the inhibition was determined as 67.1%.
With `CCN(CC)C(=O)Cn1cc(S(=O)(=O)CC(=O)Nc2ccc(F)cc2)c2ccccc21` the figure was -1.96%; with `C/C(=N\NC(=O)c1ccccc1[N+](=O)[O-])c1c(O)cc(C)oc1=O`, 11.3%.
With `CCc1ccc(OCC(=O)N/N=C(\C)c2ccc(O)cc2O)cc1` the figure was 69%; with `CCCCCCCCC(=O)N/N=C(\C)c1ccco1`, -9.44%; with `C/C(=N\Nc1ccccc1)c1c(O)cc(C)oc1=O`, 54.3%.
With `C/C(=N\NC(=O)c1ccccc1O)c1c(O)cc(C)oc1=O` the figure was 76.5%; with `CCCCCC(=O)c1ccc(O)cc1O`, 44.3%.
`CCc1ccccc1N/N=C(/C)c1c(O)cc(C)oc1=O`: the inhibition stood at 19.8%.
In the case of `C/C(=N\NC(=O)c1cccnc1)c1c(O)cc(C)oc1=O`, the inhibition was -4.46%.
